Results filed as inconclusive are left out. Calls of active or inactive are those of the source. Calls follow the shape of the dose curve; as a rule, active = well fitted curve in the direction sought with a large enough effect; inconclusive = small, poorly fitted or top-dose-only effect, or another doubt; inactive = no such curve, though single readings can be large; an effect the other way counts as inactive or inconclusive.
Target: N-terminal Xaa-Pro-Lys N-methyltransferase 1 (Homo sapiens) (UniProt Q9BV86)
Sequence (Q9BV86 whole entry, looked up): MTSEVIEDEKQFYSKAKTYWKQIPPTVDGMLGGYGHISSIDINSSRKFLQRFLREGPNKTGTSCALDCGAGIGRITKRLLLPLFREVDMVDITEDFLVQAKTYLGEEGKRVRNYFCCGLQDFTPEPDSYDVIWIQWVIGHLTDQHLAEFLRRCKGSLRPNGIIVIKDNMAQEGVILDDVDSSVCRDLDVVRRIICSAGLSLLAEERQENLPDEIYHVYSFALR
Test: Confirmatory qHTS for Inhibitors of N-terminal methyltransferase 1 (NTMT1): MTaseGlo Assay (AID 1645874); also: nearly all actives have a fitted effect of over 65% in size;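 as to activity change, negative = inhibition: luminescence from SAH made as NTMT1 methylates SPKRIA peptide using SAM; 0% = DMSO control and -100% = no-enzyme control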
Conditions: NTMT1 enzyme, MTase-Glo SAH luminescence; series mostly up to 100 µM; activity change, negative = inhibition: at the top concentration
Method in brief: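 NTMT1 (125 nM) preincubated 15 min with compound and 100 uM SAM, then 1 uM SPKRIA peptide added for 30 min at room temperature. SAH detected by MTase-Glo luminescence; normalized to no-enzyme and DMSO controls, fitted to 4-parameter Hill.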
Potency is read from the fitted curve at half-maximal effect.

Structure (SMILES)	Potency	activity change, negative = inhibition
NCC(CNc1nc(Nc2cccc(NC(=O)N3CCCC3)c2)ncc1I)C(=O)c1cccs1 (stereo not given)	22.4 µM (active)	
CN(C)CCCn1cc(C2=C(c3c[nH]c4ccccc34)C(=O)NC2=O)c2ccccc21	39.8 µM (active)	
C/C(=N\N=C(N)N)c1cc(NC(=O)CCCCCCCCC(=O)Nc2cc(/C(C)=N/N=C(N)N)cc(/C(C)=N/N=C(N)N)c2)cc(/C(C)=N/N=C(N)N)c1	20 µM (active)	
CCCC1(CCC)CCC2(CCN(CCCN(CC)CC)C2)CC1	50.1 µM (active)	
O=C([C@@H]1CCCN(c2ccc3[nH]c(C4(n5cc(Cl)cn5)CC4)nc3n2)C1)N1CCCC1		-4.73% (inactive)
O=c1nc(-c2ccccn2)sc2ccccc12		-6.04% (inactive)
COc1cccc(-c2cn(-c3ccc(CCN4CCC(O)CC4)cc3)c3ncnc(N)c23)c1	35.5 µM (active)	
COc1cc(CCc2ccc(OCC=C(C)C)cc2)cc(OC)c1OC		3.21% [at 51.5 µM] (inactive)
CCOc1ccc(Cc2nc(-c3c(C)nc4ccccn34)cs2)cc1		-1.86% (inactive)

System: not listed separately
Test: Primary qHTS for inhibitors of nuclear receptor binding SET domain protein 2 (NSD2) in an isogenic RCH-ACV NSD2 p.E1099K mutant (9B) (AID 1645876); also: nearly all actives have a fitted effect of over 70% in size; as to activity change, negative = viability loss: % is scaled to controls: 0 for no effect and ±100 for the full control effect
Conditions: RCH-ACV (leukaemia line) NSD2 E1099K (9B) viability, CellTiter-Glo, 72 h; series mostly up to 44.9 µM; activity change, negative = viability loss: at the top concentration

Structure (SMILES)	Potency	activity change, negative = viability loss
NCC(CNc1nc(Nc2cccc(NC(=O)N3CCCC3)c2)ncc1I)C(=O)c1cccs1 (stereo not given)	1.15 µM (active)	
CCOC(=O)c1csc(Nc2ccc(Cl)cc2)n1	18.3 µM (active)	
CC(=O)OC[C@]12[C@H](OC(C)=O)[C@H](OC(=O)c3ccccc3)[C@@H]3[C@@H](OC(C)=O)[C@]1(OC3(C)C)[C@H](C)C[C@H](OC(C)=O)[C@@H]2OC(=O)c1ccccc1		-22.6% [at 17.3 µM] (inactive)
O=C(Nc1cc(C(F)(F)F)cc(C(F)(F)F)c1)c1cnc(Cl)nc1C(F)(F)F	25.8 µM (active)	
O[C@@](Cc1ncc(CC2(C(F)(F)F)CC2)[nH]1)(c1ccc(-n2cccn2)cc1)C(F)(F)F	23 µM (active)	
CC1=C(c2ccc(NC(=O)c3c(F)cccc3F)cc2)CN(c2nccs2)CC1		-22.2% (inactive)
C=C(C)C1CCC2(C(=O)O)CCC3(C)C(CCC4C5(C)C(C=O)C(O)C(C)(C)C5CCC43C)C12 (stereo not given)		-26.2% [at 17.3 µM] (inactive)
CC(C)(Cc1ccccc1)NCC(O)c1ccc(O)c(NS(C)(=O)=O)c1 (stereo not given)		-28.6% (inactive)
CN(C)CCCn1cc(C2=C(c3c[nH]c4ccccc34)C(=O)NC2=O)c2ccccc21	5.78 µM (active)	
C[C@@]12C(=O)N(c3ccc(C(=O)Nc4cccc5cccnc45)cc3)C(=O)[C@@H]1[C@@H]1C=C[C@H]2C1		-26.7% (inactive)
CC(C)n1c(=O)c(C(=O)NC2CC3CCC(C2)N3C[C@@H](O)CN(C)S(C)(=O)=O)cc2ccccc21 (stereo not given in full)		-20% (inactive)
CC(=O)N[C@H]1[C@H](O[C@H]2CC[C@@]3(C)C(CC[C@]4(C)C3CC=C3C5CC(C)(C)CC[C@]5(C(=O)O)C(O)C[C@]34C)C2(C)C)O[C@H](CO[C@@H]2O[C@H](C)[C@H](O)[C@H](O)[C@H]2O[C@@H]2OC[C@@H](O)[C@H](O)[C@H]2O)[C@@H](O)[C@@H]1O (stereo not given in full)	2.45 µM (active)	
N#Cc1cc(C2=Nc3ccc(Br)cc3NC(=O)C2)ccn1		-23.5% (inactive)
C/C(=N\N=C(N)N)c1cc(NC(=O)CCCCCCCCC(=O)Nc2cc(/C(C)=N/N=C(N)N)cc(/C(C)=N/N=C(N)N)c2)cc(/C(C)=N/N=C(N)N)c1	11.5 µM (active)	
CCC(C(C)O)n1ncn(-c2ccc(N3CCN(c4ccc(OCC5COC(Cn6cncn6)(c6ccc(F)cc6F)C5)cc4)CC3)cc2)c1=O (stereo not given)	2.05 µM (active)	
C=CC(C)(O)CC/C=C(/C)COC(=O)C(C)C1CCC(C)(C=C)O1 (stereo not given)		-36.7% (inactive)
CCCC1(CCC)CCC2(CCN(CCCN(CC)CC)C2)CC1	2.63 µM (active)	
C/C(=C\Cc1c(O)c(Cl)c(C)c(C=O)c1O)CC/C=C(\C)[C@H]1CC(=O)C(C)(C)O1	2.52 µM (active)	
C=C1/C(=C/C=C2\CCC[C@@]3(C)C2CCC3[C@H](C)/C=C/[C@@H](O)C2CC2)C[C@@H](O)C[C@@H]1O (stereo not given in full)	23 µM (active)	
COc1cc(C(=O)O)ccc1NC(=O)C1NC(CC(C)(C)C)C(C#N)(c2ccc(Cl)cc2F)C1c1cccc(Cl)c1F (stereo not given)		4.28% (inactive)
Cc1cccc(C#Cc2cc(F)cc(C#N)c2)n1		-9.55% (inactive)
COc1cc2ncc(-c3ccccc3)nc2cc1OC	20.5 µM (active)	
C=C[C@H](/C=C\c1ccc(O)cc1)c1ccc(O)cc1	16.3 µM (active)	
O=c1nc(-c2ccccn2)sc2ccccc12	4.59 µM (active)	
Cn1cc(C2=C(c3coc4ccccc34)C(=O)NC2=O)c2cc(Br)ccc21	18.4 µM (active)	
COc1cccc(-c2cn(-c3ccc(CCN4CCC(O)CC4)cc3)c3ncnc(N)c23)c1	1.63 µM (active)	
